# Results from the supplement of paper PMC8866396.
# Where “and” joins values, the source holds several entries; their conditions need not be identical. Equal values may be shown once. ± gives the standard deviation of the averaged measurements.
# Experiments:
# IL-6-GFP PC-9GR = experiment: cell viability (CCK-8 OD) relative to DMSO control (fraction of control); higher = more viable cells; settings: compound concentration: 10 uM; treatment time: 48 h
# Summary of the method: (§1)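 In 96-well plates, 3000 cells/well of PC-9 or PC-9GR lung cancer cells with lentiviral IL-6-GFP overexpression received each compound of a purchased 510-compound library at a final 10 μM for 48 h. Viability, measured by CCK-8 absorbance, is each well's optical density relative to the vehicle control well. Data come from two independent replicates.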
# IL-6-GFP PC-9 = experiment: as above; settings: compound concentration: 10 uM; treatment time: 48 h
# Summary of the method: as §1
SMILES,cell viability (IL-6-GFP PC-9GR),cell viability (IL-6-GFP PC-9)
CC(OCC1(c2ccccc2)CCC2(CCC(=O)N2)CN1)c1cc(C(F)(F)F)cc(C(F)(F)F)c1 (centres undefined) [Rolapitant],0.76 ± 0.035,0.853 ± 0.26
C=C1CCC2C(C)(CO)C(O)CCC2(C)C1C/C=C1\C=COC1=O (centres undefined) [Dehydroandrographolide],1.17 ± 0.35,1.24 ± 0.12
CC(C)(O)c1ccccc1CCC(SCC1(CC(=O)O)CC1)c1cccc(/C=C/c2ccc3ccc(Cl)cc3n2)c1 (centres undefined) [Montelukast],1.11 ± 0.26,0.934 ± 0.32
Cl.c1ccc2c(c1)CCCC2C1=NCCN1 (centres undefined) [Tetrahydrozoline HCl],0.987 ± 0.049,1.13 ± 0.15
CCCC1CC(C(=O)NC(C(C)O)C2OC(SC)C(O)C(O)C2O)N(C)C1.Cl (centres undefined) [Lincomycin HCl],1.13 ± 0.27,0.958 ± 0.048
CCN(CC)CCNC(=O)c1c(C)[nH]c(/C=C2\C(=O)Nc3ccc(F)cc32)c1C [Sunitinib],0.573 ± 0.2,0.911 ± 0.27
"COc1ccc2cc1Oc1ccc(cc1)CC1c3cc(c(OC)cc3CCN1C)Oc1c(O)c(OC)cc3c1C(C2)N(C)CC3 (single isomer, unassigned; (+)) [(+)-Fangchinoline]",0.731 ± 0.36,0.678 ± 0.23
O=C(O)COC(=O)Cc1ccccc1Nc1c(Cl)cccc1Cl [Aceclofenac],1.29 ± 0.4,1.1 ± 0.052
CCC1(O)C(=O)OCc2c1cc1n(c2=O)Cc2cc3cc(O)ccc3nc2-1 [(S)-10-Hydroxycamptothecin],0.466 ± 0.076,0.433 ± 0.032
O=C1OC(OC(=O)c2cccnc2Nc2cccc(C(F)(F)F)c2)c2ccccc21 (centres undefined) [Talniflumate],1 ± 0.022,0.967 ± 0.02
CC1(C)OC2CC3C4CCC5=CC(=O)C=CC5(C)C4C(O)CC3(C)C2(C(=O)CO)O1 (centres undefined) [Desonide],0.804 ± 0.24,0.683 ± 0.22
CC(NCc1ccc(OCc2cccc(F)c2)cc1)C(N)=O.CS(=O)(=O)O (centres undefined) [Safinamide Mesylate],1.27 ± 0.017,0.749 ± 0.14
CC1(C)SC2C(NC(=O)C(c3ccccc3)S(=O)(=O)[O-])C(=O)N2C1C(=O)[O-].[Na+].[Na+] (centres undefined) [Sulbenicillin Sodium],0.802 ± 0.17,0.857 ± 0.019
C=CC1CN2CCC1CC2C(O)c1ccnc2ccc(OC)cc12.Cl.O.O (centres undefined) [Quinine HCl Dihydrate],1.2 ± 0.21,1.19 ± 0.04
COc1ccc2cc1Oc1ccc(cc1)CC1c3cc(c(OC)cc3CCN1C)Oc1c(O)c(OC)cc3c1C(C2)N(C)CC3 (centres undefined) [Fangchinoline],1.18 ± 0.33,1.09 ± 0.13
CC(=O)OC1C(=O)C2(C)C(O)CC3OCC3(OC(C)=O)C2C(OC(=O)c2ccccc2)C2(O)CC(OC(=O)C(O)C(NC(=O)c3ccccc3)c3ccccc3)C(C)=C1C2(C)C (centres undefined) [Paclitaxel],0.576 ± 0.036,0.57 ± 0.026
CC12CCC3c4ccc(O)cc4CC(CCCCCCCCCS(=O)CCCC(F)(F)C(F)(F)F)C3C1CCC2O (centres undefined) [Fulvestrant],1.14 ± 0.072,1.024 ± 0.0045
CC12C=CC(=O)C=C1CCC1C3CC(O)C(O)(C(=O)CO)C3(C)CC(O)C12F (centres undefined) [Triamcinolone],1.06 ± 0.13,0.805 ± 0.086
Nc1nc(CC(=O)Nc2ccc(CCNCC(O)c3ccccc3)cc2)cs1 (centres undefined) [Mirabegron],1.09 ± 0.19,0.791 ± 0.035
CN1CCC(=C2c3ccccc3CCc3cccnc32)CC1.O=C(O)/C=C\C(=O)O.O=C(O)/C=C\C(=O)O [Azatadine dimaleate],0.981 ± 0.12,0.513 ± 0.013
CCN1CCN(Cc2ccc(Nc3ncc(F)c(-c4cc(F)c5nc(C)n(C(C)C)c5c4)n3)nc2)CC1 [Abemaciclib],0.668 ± 0.14,0.746 ± 0.094

SMILES,cell viability (IL-6-GFP PC-9GR),cell viability (IL-6-GFP PC-9)
O=c1ccc2cc3ccoc3cc2o1 [Psoralen],0.808 ± 0.11,1.13 ± 0.057
CC1(C)OC2CC3C4CC(F)C5=CC(=O)C=CC5(C)C4(F)C(O)CC3(C)C2(C(=O)CO)O1 (centres undefined) [Fluocinolone Acetonide],1.26 ± 0.091,1 ± 0.015
CCN(CC)Cc1cc(Nc2ccnc3cc(Cl)ccc23)ccc1O.Cl.Cl.O.O [Amodiaquine dihydrochloride dihydrate],1.05 ± 0.011,0.756 ± 0.039
CC1CC2C3CCC4=CC(=O)C=CC4(C)C3C(=O)CC2(C)C1(O)C(=O)CO (centres undefined) [Meprednisone],1.25 ± 0.14,1.46 ± 0.35
CNC(=NC#N)NCCSCc1nc[nH]c1C [Cimetidine],1.56 ± 0.74,1.15 ± 0.23
Cc1c(O)c(C)c2c(c1O)C(=O)CC(c1ccc(O)cc1)O2 (centres undefined) [Farrerol],1.19 ± 0.11,1.05 ± 0.037
Cc1c(N)c(=O)n(-c2ccccc2)n1C [4-Aminoantipyrine],0.98 ± 0.13,1.212 ± 0.0049
Cc1ccc(S(=O)(=O)O)cc1.NC(=O)c1cccc2cn(-c3ccc(C4CCCNC4)cc3)nc12 (centres undefined) [Niraparib (MK-4827) tosylate],0.764 ± 0.096,0.916 ± 0.22
Cl.Cl.Cl.Cl.Cl.Cl.Cl.Cl.c1cc(CN2CCCNCCNCCCNCC2)ccc1CN1CCCNCCNCCCNCC1 [Plerixafor 8HCl (AMD3100 8HCl)],1.04 ± 0.12,1.13 ± 0.1
CCCCC(CC)CN1CN(CC(CC)CCCC)CC(C)(N)C1 (centres undefined) [Hexetidine],1.58 ± 0.49,1.15 ± 0.07
CN(Cc1cnc2nc(N)nc(N)c2n1)c1ccc(C(=O)NC(CCC(=O)O)C(=O)O)cc1 (centres undefined) [Methotrexate],0.638 ± 0.078,0.54 ± 0.15
CCCCCCNC(=O)n1cc(F)c(=O)[nH]c1=O [Carmofur],0.934 ± 0.022,0.906 ± 0.14
CC(=O)c1c(C)c2cnc(Nc3ccc(N4CCNCC4)cn3)nc2n(C2CCCC2)c1=O.Cl,0.661 ± 0.17,0.694 ± 0.11
CC(=O)OC[C@H]1O[C@@H]([S-])[C@H](OC(C)=O)[C@@H](OC(C)=O)[C@@H]1OC(C)=O.CCP(CC)CC.[Au+] [Auranofin],0.00506 ± 0.12,0.0702 ± 0.04
Nc1ccc(S(=O)(=O)Nc2ccnn2-c2ccccc2)cc1 [Sulfaphenazole],1.15 ± 0.36,1.29 ± 0.11
O=C(O)CCc1nc(-c2ccccc2)c(-c2ccccc2)o1 [Oxaprozin],0.9414 ± 0.0067,0.543 ± 0.2
O=C([O-])Cc1ccccc1Nc1c(Cl)cccc1Cl.[Na+] [Diclofenac Sodium],1.3 ± 0.039,1.09 ± 0.084
Nc1nc(Cl)nc2c1ncn2C1OC(CO)C(O)C1F (centres undefined) [Clofarabine],0.5 ± 0.013,0.337 ± 0.13
O=C(O)c1ccccc1O.[NaH] [Sodium salicylate],1.02 ± 0.2,1.03 ± 0.12
Cc1ccc(Nc2c(F)cccc2Cl)c(CC(=O)O)c1 [Lumiracoxib],0.626 ± 0.15,0.853 ± 0.29
CC(Oc1cc(-c2cnn(C3CCNCC3)c2)cnc1N)c1c(Cl)ccc(F)c1Cl [(S)-crizotinib],0.458 ± 0.15,0.756 ± 0.12

SMILES,cell viability (IL-6-GFP PC-9GR),cell viability (IL-6-GFP PC-9)
CC(=O)OC1CCC2(C)C(=CCC3C2CCC2(C)C(c4cccnc4)=CCC32)C1 (centres undefined) [Abiraterone Acetate],1.48 ± 0.41,0.929 ± 0.21
Nc1c(CC(=O)[O-])cccc1C(=O)c1ccc(Br)cc1.[Na+] [Bromfenac Sodium],0.923 ± 0.095,1 ± 0.14
O=C(O)C1CSCN1 (centres undefined) [Timonacic],1.19 ± 0.24,1.01 ± 0.15
CC(C(=O)O)c1ccc(C(=O)c2cccs2)cc1 (centres undefined) [Suprofen],1.53 ± 0.58,1.13 ± 0.022
Nc1nc(F)nc2c1ncn2C1OC(CO)C(O)C1O (centres undefined) [Fludarabine],0.214 ± 0.12,0.232 ± 0.026
"O=c1[nH]cc(F)c(=O)[nH]1 [Fluorouracil (5-Fluoracil, 5-FU)]",0.731 ± 0.011,0.537 ± 0.12
Cc1cc2ncc(C(=O)NCC(C)(C)NCC(=O)N3CCCC3C#N)cn2n1 (centres undefined) [Anagliptin],-0.0161 ± 0.12,1.23 ± 0.022
Cc1cnc(C(=O)NC2CCCCC/C=C\C3CC3(C(=O)NS(=O)(=O)C3CC3)NC(=O)C3CC(Oc4nc5ccccc5c5ccccc45)CN3C2=O)cn1 (centres undefined) [Paritaprevir (ABT-450)],0.779 ± 0.2,0.874 ± 0.28
Cl.O=C1NCC2(CCN(CCc3ccccc3)CC2)O1 [Fenspiride HCl],1.02 ± 0.044,1.24 ± 0.015
CN(N=O)C(=O)NC1C(O)OC(CO)C(O)C1O (centres undefined) [Streptozotocin (STZ)],1.23 ± 0.087,0.636 ± 0.052
COc1cc2nccc(Oc3ccc(NC(=O)NC4CC4)c(Cl)c3)c2cc1C(N)=O.CS(=O)(=O)O [lenvatinib Mesylate],1.15 ± 0.17,0.265 ± 0.16
CC(CCC(=O)NCCS(=O)(=O)O)C1CCC2C3C(O)CC4CC(O)CCC4(C)C3CCC12C (centres undefined) [Tauroursodeoxycholic Acid (TUDCA)],1.2 ± 0.37,1.24 ± 0.23
CCC(C)C(=O)OC1CC(O)C=C2C=CC(C)C(CCC(O)CC(O)CC(=O)[O-])C21.[Na+] (centres undefined) [Pravastatin sodium],0.932 ± 0.038,1.17 ± 0.016
CC(Cn1ccc(-c2ccc(C#N)c(Cl)c2)n1)NC(=O)c1cc(C(C)O)[nH]n1 (centres undefined) [Darolutamide (ODM-201)],0.858 ± 0.18,0.962 ± 0.21
N#CCC(C1CCCC1)n1cc(-c2ncnc3[nH]ccc23)cn1 (centres undefined),1.08 and 1.17,1.11 and 0.753
Cn1c(=O)cc(N2CCCC(N)C2)n(Cc2cc(F)ccc2C#N)c1=O (centres undefined) [Trelagliptin],1.09 ± 0.15,1.33 ± 0.49
CC12CCC(=O)C=C1CCC1C2C(O)CC2(C)C1CCC2(O)C(=O)CO (centres undefined) [Hydrocortisone],1.41 ± 0.42,0.995 ± 0.24
CC1CC2C3CC(F)C4=CC(=O)C=CC4(C)C3(F)C(O)CC2(C)C1(O)C(=O)CO (centres undefined) [Diflorasone],0.825 ± 0.11,0.833 ± 0.23
CC(=O)OCC(CCn1cnc2cnc(N)nc21)COC(C)=O [Famciclovir],1.32 ± 0.15,1.26 ± 0.18
CN(C)CCC(c1ccc(Br)cc1)c1ccccn1.O=C(O)/C=C\C(=O)O (centres undefined) [Brompheniramine hydrogen maleate],1.17 ± 0.23,1.09 ± 0.15
